Bioassay records as filed in PubChem.
In the library only some 6.5% were active in any assay of this set; here they are far more common.
HCMV antiviral = qHTS Assay for inhibitors of the human cytomegalovirus (HCMV). HFF cells, HCMV-luciferase reporter, 72 h; hits give low values. activity change, negative = inhibition, % at 57.5 µM. hit rate 4.5% among 410,000. AID 1259415, 2018; in the data active = activity change below about -60%; inconclusive = no clear call, values can overlap the other calls; inactive = above about -39%
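Luciferase read-out from HCMV-luciferase-infected HFFs (MOI 1 PFU/cell) 72 h post infection at 37C; compounds added after 16 h cell attachment; activity normalized between buffer-only basal and Salinomycin (10uM) inhibitor controls.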
LASV entry inh = qHTS for Inhibitors of binding or entry into cells for Lassa Virus. Lassa virus pseudotype entry inhibition, cell reporter. Potency, µM (titrated, usually from 37.9 µM), for inactives: top-dose activity change, negative = inhibition, hits mostly inhibitors. hit rate 1.2% among 300,000. AID 540256, 2011; calls by dose curve; tested in HEK293 cells; note: potency is the fitted concentration of half-maximal effect; nearly all actives have a fitted effect of over 50% in size
VACV Venus inh = qHTS for Stage-Specific Inhibitors of Vaccinia Orthopoxvirus: Venus Reporter Primary qHTS | Potency, µM (top dose mostly 36.5 µM), for inactives: at the top dose activity change, negative = inhibition, usual class: inhibitors | AID 720580, 2013 | Vaccinia virus Venus reporter expression, fluorescence | hit rate 0.46% among 330,000; calls by dose curve; tested in A549 cells; note: potency is the fitted concentration of half-maximal effect; nearly all actives have a fitted effect of over 30% in size
FMDV antiviral = High Throughput Screening for Foot and Mouth Disease Virus Antivirals; AID 1159524, 2015; FMDV antiviral cell-based qHTS; hit rate 1.2% among 410,000; Potency, µM (doses to about 57.9 µM), inactives show at the top dose activity change, negative = inhibition, actives largely listed as inhibitors; calls by dose curve; tested in HEK293T cells; note: read-out not given here; potency is the fitted concentration of half-maximal effect; nearly all actives have a fitted effect of over 45% in size
VACV mCherry inh = qHTS for Stage-Specific Inhibitors of Vaccinia Orthopoxvirus: mCherry Reporter Primary qHTS | Vaccinia virus mCherry reporter infection, fluorescence | Potency, µM (series often up to 36.5 µM), for inactives: at the top dose activity change, negative = inhibition, usual class: inhibitors | hit rate 0.63% among 310,000 | AID 720579, 2013; calls by dose curve; tested in A549 cells; note: potency is the fitted concentration of half-maximal effect; nearly all actives have a fitted effect of over 35% in size
MARV entry inh = qHTS for inhibitors of binding or entry into cells for Marburg Virus; hit rate 1.8% among 300,000; Marburg virus pseudotyped entry inhibition, cell reporter; Potency, µM (titrated, usually from 37.8 µM), inactives show at the top dose activity change, negative = inhibition, hits mostly inhibitors; calls by dose curve; tested in HEK293 cells; note: potency is the fitted concentration of half-maximal effect
* marks the source's active call; other numbers are inactive results; ! = a repeat was not active; [ ] = remark or other dose. % is set by controls: 0 for no effect and ±100 for the full control effect.

Cc1ccccc1OCC(=O)NCC(C)NC(=O)COc1ccccc1C (stereo not given) was read as VACV Venus inh -2% and VACV mCherry inh 25%.
For c1nc(N2CCCCC2)c2[nH]cnc2n1 the results were HCMV antiviral -71*, LASV entry inh -5%, VACV Venus inh -13%, FMDV antiviral 5%, VACV mCherry inh -2% and MARV entry inh inconclusive.
`O=C(/C=C/c1ccc(Cl)c([N+](=O)[O-])c1)Nc1ccc(N2CCCC2)c(Cl)c1` gave HCMV antiviral -68*, LASV entry inh -2%, VACV Venus inh 11%, FMDV antiviral -18%, VACV mCherry inh inactive and MARV entry inh inconclusive.
`COC1=C(OC)C(=O)C(CCCCCCCCCCO)=C(C)C1=O` gave HCMV antiviral -18.
`COc1cccc(OC)c1CN1CCC2(CCC(CNC(=O)c3ccn(C)n3)O2)CC1` (stereo not given) gave VACV Venus inh -13%, FMDV antiviral -5% and VACV mCherry inh inactive.
Cc1ccc(NC(=O)C2CCN(S(=O)(=O)c3cccc(C(F)(F)F)c3)CC2)nc1 was read as HCMV antiviral -94*, LASV entry inh -12%, VACV Venus inh -19%, FMDV antiviral -18%, VACV mCherry inh -2% and MARV entry inh 1%.
O=C1CN(C(=O)CSc2nncs2)c2ccccc2N1 was read as HCMV antiviral -14, LASV entry inh 6%[46.1 µM], VACV Venus inh -7%, FMDV antiviral 60%, VACV mCherry inh inactive and MARV entry inh inconclusive.
Screening COc1ccccc1C(OC(=O)c1ccco1)C(=O)NCc1ccc(F)cc1 (stereo not given) returned HCMV antiviral -3, LASV entry inh 3%, VACV Venus inh -8%, FMDV antiviral 1%, VACV mCherry inh -12% and MARV entry inh 16%[46.1 µM].
CC1CCN(C2=C(NS(=O)(=O)c3ccccc3)C(=O)c3ccccc3C2=O)CC1 was read as HCMV antiviral -24, LASV entry inh -30%, VACV Venus inh -13%, FMDV antiviral -16%, VACV mCherry inh inconclusive and MARV entry inh inconclusive.
Screening CCN(CC)CCn1c2c(c(SCC(=O)Nc3nc(C)cs3)nc1=O)CCCC2 returned HCMV antiviral -80*, LASV entry inh 3%, VACV Venus inh -8%, FMDV antiviral -13%, VACV mCherry inh -13% and MARV entry inh inconclusive.
For Cc1ccc(/C=N/N(Cc2ccccc2)c2ccccc2)o1 the results were HCMV antiviral -17 and FMDV antiviral -10%.
`Cc1ccc(NC(=O)Nc2ccnc(-c3cccnc3)n2)cc1` gave HCMV antiviral -87*, LASV entry inh inconclusive, FMDV antiviral -20% and MARV entry inh inconclusive.
`CC1(C)C[C@H](n2[nH]c(=O)c3c2NC(=O)CS[C@@H]3c2ccccc2)CCO1` gave MARV entry inh 14%.
`COc1ccc(-c2cn3c(C)c(C(=O)N4CCCc5ccccc54)sc3n2)cc1` gave HCMV antiviral inconclusive, VACV Venus inh inconclusive, FMDV antiviral inconclusive and VACV mCherry inh 10µM*.
`Cc1ccccc1-c1nc2c3c(-c4ccccc4)c(-c4ccccc4)oc3ncn2n1` gave HCMV antiviral 16, LASV entry inh -9%[46.1 µM], VACV Venus inh -7%, FMDV antiviral 29% and VACV mCherry inh -11%.
COCCn1c(=O)[nH]c2cc(C(=O)N3CCN(c4ccc(Cl)cc4)CC3)ccc2c1=O was read as HCMV antiviral -23, LASV entry inh 21%[46.1 µM], VACV Venus inh -2%, FMDV antiviral 16µM*!, VACV mCherry inh inconclusive and MARV entry inh inconclusive.
For Oc1ccc(Cl)cc1 the results were HCMV antiviral -14, VACV Venus inh -11%, FMDV antiviral -2% and VACV mCherry inh -16%.
For CCN1CCS/C1=C/C=C/C1=[N+](CC)CCS1 the results were LASV entry inh inconclusive, VACV Venus inh inconclusive, FMDV antiviral inconclusive, VACV mCherry inh -21% and MARV entry inh 2.5µM*.
